Rows were chosen to be rich in hits. Some 1.8% of all compounds tested hit in one or more screens of this group.
MRP resist rev: MRP-mediated drug resistance reversal. H69AR cells + 2 uM doxorubicin, CellTiter-Glo, 72 h. differential viability (reversal), % at 10 µM. 0.04% of 85,000 active. AID 602;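 active means viability drop by adding the cancer drug above about 55%, with treated viability meeting a 40% cutoff, limit read from the data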;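 further: viability without doxorubicin minus viability with 2 µM doxorubicin for each compound; larger differential means the compound sensitizes cells more to doxorubicin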
GALR2 agonist: activates the human galanin receptor 2 | GALR2-expressing cells, agonist activation read-out | activation, % (concentration not given with the values) | 0.48% of 140,000 active; in the data active means activation above about 5%, passing the limit was not always enough;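 further: 0% = vehicle buffer wells and 100% = reference agonist at full effect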
S1P2 antag: antagonists of human S1P2 receptor; AID 736; cell-based S1P2 antagonist assay, inhibition at 5 uM; 0.21% of 97,000 active; inhibition, % at 5 µM; in the data active means inhibition above about 45%;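 further: CRE beta-lactamase reporter cells expressing human S1P2 stimulated with S1P; 0% = agonist at EC80 alone and 100% = agonist plus reference antagonist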
Target sequence (O95136 whole entry, looked up): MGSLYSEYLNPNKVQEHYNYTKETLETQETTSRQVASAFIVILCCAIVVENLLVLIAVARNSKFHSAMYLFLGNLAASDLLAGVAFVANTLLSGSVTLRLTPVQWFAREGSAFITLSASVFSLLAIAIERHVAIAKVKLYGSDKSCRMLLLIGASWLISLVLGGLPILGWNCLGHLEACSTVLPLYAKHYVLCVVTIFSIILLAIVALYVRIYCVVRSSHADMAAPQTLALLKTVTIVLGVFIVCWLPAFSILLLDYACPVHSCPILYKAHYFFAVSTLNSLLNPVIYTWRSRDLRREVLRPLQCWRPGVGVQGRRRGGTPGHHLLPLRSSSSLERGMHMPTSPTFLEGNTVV
MRP1 act: activators of MRP-1; H69AR cells + doxorubicin, viability rescue, CellTiter-Glo; viability increase, % at 10 µM; 0.61% of 140,000 active; AID 799;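 active means viability gain under doxorubicin at or above a set limit, the compound median plus 3 SD, cut at about 4.7% in these data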;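 further: MRP-1 overexpressing cells given doxorubicin 25 µM after compound pretreatment; 18-22 h compound pretreatment then 72 h with doxorubicin before readout; 0% = doxorubicin-only wells and 100% = vehicle-treated cells without doxorubicin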
S1P2 agonist: activates the human S1P2 receptor | S1P2-expressing cell line, agonist reporter read-out | 0.46% of 97,000 active | activation, % at 4.5 µM; in the data active means activation above about 16%;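 further: 0% = vehicle low control and 100% = maximal reference agonist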
GALR2 antag: blocks the human galanin receptor 2. GALR2-expressing cells, antagonist mode. O43603. inhibition, % at 4 µM. 0.39% of 140,000 active; in the data active means inhibition above about 27%;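 further: cells stimulated with galanin 1-16 at roughly its EC80; 0% = agonist challenge control and 100% = basal control without agonist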
* hit, by the source's call; nt = no result given.

SMILES | MRP resist rev | GALR2 agonist | S1P2 antag | MRP1 act | S1P2 agonist | GALR2 antag
CCc1nnc(NC(=O)CSc2nc3cccnc3n2C2CCCCC2)s1 | 23 | -2 | -4 | 4.8* | -1 | 0
COc1cc2c(cc1OC)-c1cc(NC3CCCCC3)nc(=O)n1CC2 | -5 | -1 | -32 | -4 | 33* | 5
Cn1c(COc2ccccc2)nnc1SCc1nc2ccccc2[nH]1 | 11 | 0 | -36 | 0 | -2 | 12
Cc1cc(C)cc(OCC(=O)OCC(=O)Nc2ccc(Cl)cn2)c1 | -8 | -2 | 9 | -3 | -8 | 5
Cc1cccc(N2C(=O)CC(Sc3nc(C)c4c(n3)CCCC4)C2=O)c1 (stereo not drawn) | -6 | -2 | 2 | -2 | -7 | 3
CC(=O)N1CCN=C1SCc1ccccc1F | 15 | -2 | nt | 5.1* | nt | 7
O=C(O)Cc1cc2c(s1)CCCCC2 | 3 | -2 | -3 | 0 | -1 | 2
O=C(CCN1C(=O)S/C(=C/c2ccc(Cl)cc2)C1=O)N1CCOCC1 | nt | -1 | nt | -3 | nt | 5
CC(CSc1nc2ccccc2s1)Cn1c(N2CCCC2)nc2c1c(=O)[nH]c(=O)n2C (stereo not drawn) | nt | 0 | -22 | -3 | 30* | 3
Cc1ccc2c(c1)[nH]c1c(N3CCN(Cc4ccccc4)CC3)ncnc12 | -17 | -2 | 70* | -3 | -10 | 23
CCn1c(SCC(=O)N(C(C)C)C(C)C)nnc1-c1cc2ccccc2cc1O | -2 | 0 | 4 | -3 | -3 | -12
Cc1[nH]nc(N=CC2=C(O)CC(c3ccco3)CC2=O)c1-c1ccccc1 (stereo not drawn) | 14 | 0 | -6 | -5 | 1 | 3
Cc1ccc(NC(=O)Cn2nnc(C(=O)NCc3ccccc3)c2N)cc1C | nt | -2 | 22 | -1 | -7 | 6
Cc1nn2c(nc1=O)SCC(c1ccccc1)=N2 | nt | -1 | 0 | 0 | -10 | 7
CC(=O)c1c(C)nn(C(=O)c2cccs2)c1C | -10 | -3 | 13 | 0 | -6 | 6
Cc1ccc(NC(=O)N(Cc2ccc3c(c2)OCO3)Cc2cc3cc4c(cc3[nH]c2=O)OCCO4)cc1 | 55* | 0 | -19 | -4 | 2 | -4
O=C(NNC(=S)NC1CCCCC1)c1sc2ccccc2c1Cl | nt | 0 | nt | -2 | nt | 9
CCCC(C)NC(=O)C1CCN(S(=O)(=O)c2ccccc2)CC1 (stereo not drawn) | -3 | -2 | -10 | 0 | -1 | -4
CC(/C=C1\SC(=S)N(CCCC(=O)Nc2ccc(C(=O)O)c(O)c2)C1=O)=C\c1ccccc1 | nt | -2 | nt | 4.8* | nt | -14
C=CCn1c(CNc2ccccc2)nnc1SCC(=O)N/N=C/c1ccccc1O | nt | -2 | 13 | 5.3* | -6 | 4
C/C(=N/NC(=O)c1cccs1)c1c(C)[nH]n(-c2nc3ccccc3s2)c1=O | nt | -1 | nt | 1 | nt | 16
Cc1c(C(=O)Nc2ccc(OC(F)(F)F)cc2)sc2nc3n(c(=O)c12)CCC3 | nt | -1 | 58* | -2 | -4 | 15
CCN(CC)c1ccc2c(C)c(CN3CCOCC3)c(=O)oc2c1 | 14 | 6.2* | -20 | -1 | 26* | -1
COc1ccc(C2C=C(c3cccs3)Nc3nc(CCCO)nn32)cc1 (stereo not drawn) | -13 | -2 | 37 | -1 | -14 | 30*
CCOC(=O)c1c(-c2ccc(-c3ccccc3)cc2)csc1NC(=O)CCN1CCOCC1 | nt | 0 | nt | -7 | nt | -9
SMILES | MRP resist rev | GALR2 agonist | S1P2 antag | MRP1 act | S1P2 agonist | GALR2 antag
COc1ccc(OC)c(-c2cc(C(=O)Nc3c(C)nn(Cc4ccccc4C)c3C)no2)c1 | 2 | 2 | -4 | 9.3* | 3 | -11
COCCN(C(=O)Cc1cccs1)c1nnc(-c2cccnc2)s1 | -1 | -1 | 6 | -1 | -5 | 0
Cc1ccc(NC(=O)Cc2csc(-c3ccccc3)n2)cc1F | nt | -3 | nt | 5.1* | nt | -8
COCCNC(=O)c1cc2oc3ccccc3c2n1C | -8 | 0 | -11 | 2 | 0 | 0
O=C(c1ccco1)N1CCN(c2nc(C3CC3)nc3c2nnn3Cc2ccccc2Cl)CC1 | -6 | 0 | -32 | 7.0* | -3 | -8
N#Cc1nc(-c2ccc(OCc3ccccc3)cc2)oc1NCc1cccnc1 | -12 | -1 | -5 | -3 | -4 | -15
CCOC(=O)c1c(C)oc2c1c(C=NCc1ccccn1)c(O)c1ccccc12 | 3 | -1 | nt | -6 | nt | 6
CCn1c(SCC(=O)C(C)(C)C)nnc1-c1ccccc1OC | 0 | -1 | 10 | -1 | -1 | -10

Screens as filed in PubChem.
